# Measured values taken from paper PMC4336329 (PLoS ONE, 2015).
# In all, about 310,000 compounds went through this assay and about 14,000 (4.5%) showed an effect of 50% or more. The effect is printed as a negative number. Only a selection was taken, and strong results are over-represented in it overall.
# Target: human ether-à-go-go-related gene (hERG) potassium channel (human, UniProt Q12809)
# Test: primary screen, population patch clamp on CHO cells stably expressing hERG; higher = less effect of the substance
# 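Also: peak tail current of the secondary pulse compared with the same well before compound.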
# Sequence of human ether-à-go-go-related gene (hERG) potassium channel (Q12809 whole entry, looked up): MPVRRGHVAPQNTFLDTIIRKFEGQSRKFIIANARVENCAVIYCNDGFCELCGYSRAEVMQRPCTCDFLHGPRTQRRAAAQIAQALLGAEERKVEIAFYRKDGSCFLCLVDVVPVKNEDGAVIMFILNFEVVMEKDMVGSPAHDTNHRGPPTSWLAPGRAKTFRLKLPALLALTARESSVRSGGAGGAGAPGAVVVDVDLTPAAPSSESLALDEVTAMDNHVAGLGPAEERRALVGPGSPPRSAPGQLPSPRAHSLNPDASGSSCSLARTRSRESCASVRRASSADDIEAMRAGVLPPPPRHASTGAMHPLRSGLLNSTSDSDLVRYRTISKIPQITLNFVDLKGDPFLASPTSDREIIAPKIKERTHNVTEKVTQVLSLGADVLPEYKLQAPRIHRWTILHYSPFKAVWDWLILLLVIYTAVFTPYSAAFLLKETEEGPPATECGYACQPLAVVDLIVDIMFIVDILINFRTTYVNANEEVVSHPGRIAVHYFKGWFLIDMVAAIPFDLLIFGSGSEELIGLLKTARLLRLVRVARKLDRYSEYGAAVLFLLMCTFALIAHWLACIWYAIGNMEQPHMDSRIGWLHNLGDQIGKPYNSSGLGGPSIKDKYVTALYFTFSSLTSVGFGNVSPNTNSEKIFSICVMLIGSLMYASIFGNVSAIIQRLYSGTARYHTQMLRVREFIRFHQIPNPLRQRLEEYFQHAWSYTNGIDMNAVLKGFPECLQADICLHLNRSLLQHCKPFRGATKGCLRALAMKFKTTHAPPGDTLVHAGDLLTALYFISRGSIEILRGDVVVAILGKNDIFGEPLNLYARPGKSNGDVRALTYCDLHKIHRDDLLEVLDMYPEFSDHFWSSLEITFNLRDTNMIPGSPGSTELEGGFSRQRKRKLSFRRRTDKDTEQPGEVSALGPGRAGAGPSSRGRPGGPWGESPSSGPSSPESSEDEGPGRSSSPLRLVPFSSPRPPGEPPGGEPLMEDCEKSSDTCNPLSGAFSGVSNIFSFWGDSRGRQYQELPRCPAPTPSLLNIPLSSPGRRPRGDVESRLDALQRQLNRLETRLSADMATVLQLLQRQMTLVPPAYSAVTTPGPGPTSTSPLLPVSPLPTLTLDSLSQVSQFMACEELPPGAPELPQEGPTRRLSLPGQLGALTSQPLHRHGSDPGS
row,Structure (SMILES),"hERG current change (%, negative = inhibition) at 10uM"
1,Cc1ccc(N=Nc2c(N)n[nH]c2N)cc1,24.5%
2,COCCNC(=O)CSc1nc2ccc(N3CCOCC3)cc2c(=O)n1Cc1ccc(OC)cc1,-22.4%
3,CC(CCc1ccc(O)cc1)NCCC(c1ccccc1)c1ccccc1 (stereo not drawn),-76.1%
4,CN(CCCOc1ccccc1Br)Cc1ccccc1,-22.1%
5,Cn1c(SCC(=O)N2CCN(c3ccccc3)CC2)nnc1-c1ccccc1,-11.2%
6,Cc1ccc2c(c1)N(C(=O)CCC(=O)NCCCN(C)Cc1ccccc1)CCO2,-68.3%
7,CC(=O)Nc1ccc(S(=O)(=O)N2CCC(n3cnc4cc(F)ccc43)CC2)cc1,-65.7%
8,COc1cc(C(=O)O)cc(Br)c1OC1CCCC1,20.6%
9,C#CCNC(=O)C1=C[C@@H](c2ccc(C#C)cc2)C[C@@H](OCCCCO)O1,-3.88%
10,O=C(Nc1ccccn1)C(F)(F)C(F)(F)C(F)(F)C(F)(F)C(=O)Nc1ccccn1,-18%
11,COc1ccc(-c2ccc(-c3noc(-c4ccccc4C)n3)c(OC)n2)cc1,6.35%
12,CC(=O)c1ccc(N2CCN(C(=O)/C=C/c3cccs3)CC2)cc1,-25%
13,CCN(CC)S(=O)(=O)c1ccc(C)c(NC(=O)CNCCN(C(C)C)C(C)C)c1.O=C(O)C(=O)O,-75.5%
14,COC(=O)c1ccc(NC(=O)C2CCCN(S(=O)(=O)c3cnc[nH]3)C2)cc1 (stereo not drawn),3.35%
15,CC1(C)CC(=O)C2=C(C1)NC(=O)CC2c1ccc(N(CCC#N)CCC#N)cc1 (stereo not drawn),17.3%
16,O=C(NC1CCN(S(=O)(=O)c2cccc(F)c2)CC1)c1ccc(F)cc1,14.6%
17,CC(=O)Nc1ccc(NC(=O)CSc2ccc3nnc(-c4cccnc4)n3n2)cc1,2.95%
18,O=C(NCc1c(O)ccc2ccccc12)c1ccccc1,12%
19,Cc1cccc(OCC(=O)Nc2ccc(N3CCN(C(=O)c4ccco4)CC3)cc2)c1,-28.1%
20,O=C(CCc1nc2ccccc2n1-c1ccccc1)NCCO,6.97%
21,O=C(C1=C[C@@H](c2ccc(C(F)(F)F)cc2)C[C@@H](OCCCCO)O1)N1CCN(Cc2ccc3c(c2)OCO3)CC1,-68.8%

row,Structure (SMILES),"hERG current change (%, negative = inhibition) at 10uM"
1,COc1cc(Cl)ccc1NC(=S)N(CCN(C)C)C(C)c1ccncc1 (stereo not drawn),-39.2%
2,COc1ccc(N2CCN(C(=O)COC(=O)CCOc3ccccc3C)CC2)cc1,-62.5%
3,CCc1nc(C)ccc1OCC(=O)N(CC)CC.O.O=C(O)C(=O)O,-30.9%
4,Cc1cc(C(C)(C)C)ccc1OCC(=O)N/N=C\c1c(C)n(C)n(-c2ccccc2)c1=O,-66.3%
5,c1ccc(Cc2noc(CN3CCN(Cc4ccc5c(c4)OCO5)CC3)n2)cc1,-28.1%
6,O=C(/C=C/c1ccc(F)cc1)NC(=S)N1C[C@H]2C[C@H](C1)c1cccc(=O)n1C2,-22.9%
7,CCOS(=O)(=O)[O-].CC[n+]1c(/C=C/Nc2ccccc2)oc2ccc(OC)cc21,-77.2%
8,COCCNC(=O)CN(C(=O)CCC(=O)Nc1ccccn1)c1ccc(C)c(C)c1,16%
9,Cc1ccc(OCc2nnc(SCC(=O)c3ccccc3)n2-c2ccccc2)cc1,1.75%
10,CCCn1c(=O)c2sccc2n2c(CCCC(=O)NCc3cccnc3)nnc12,19.2%
11,Cc1ccc(S(=O)(=O)NC(CC(=O)N2CCC3(CC2)OCCO3)c2ccco2)cc1 (stereo not drawn),3.51%
12,Cc1ccc(C)c(C(=O)Nc2cc(C)nn2-c2nc(C)cc(C)n2)c1,3.98%
13,Cc1ccccc1OCCCCN1CCCCC1,12.6%
14,CN1CC(C(=O)c2cccc(C(F)(F)F)c2)C(c2ccc(Cl)cc2)C1 (stereo not drawn),-20%
15,CN1CCN(c2oc(-c3ccccc3Cl)nc2S(=O)(=O)c2ccccc2)CC1,-47.9%
16,CCCCCCCN1C/C=C\C(c2ccc(OC)cc2)N(Cc2ccc(F)cc2)C(=O)[C@H]1Cc1ccccc1 (stereo partly drawn),8.55%
17,CC1CCN(C(=S)Nc2ccc(SC(F)F)cc2)CC1,-33%
18,CCc1ccc(N(C(=O)c2csnn2)C(C(=O)NC(C)(C)CC)c2ccccn2)cc1 (stereo not drawn),-54.3%
19,CCCNC(=O)C1(CC2CC(c3ccccc3)=NO2)CCN(C(=O)c2cc(OCC)c(OCC)c(OCC)c2)CC1 (stereo not drawn),-34.6%
20,Cc1ccc(CNC(=O)C2CC=CCC2C(=O)O)cc1 (stereo not drawn),16.3%
21,CC1(C)Cc2c(sc3c2C(=O)N(c2ccccc2)C2=NCCN23)CS1.Cl,-5.58%

row,Structure (SMILES),"hERG current change (%, negative = inhibition) at 10uM"
1,O=C(Nc1ccccc1)NN(C(=O)CCl)c1ccccc1,6.85%
2,Cc1cccnc1NC(=O)Nc1ccc(Cl)cc1,9.39%
3,COc1ccc(C2CC(c3ccccc3)=NN2C(=O)CCC(=O)O)cc1 (stereo not drawn),8.77%
4,Cc1cc(C)c2nc(C)cc(Nc3ccc(C(=O)N(C)C)cc3)c2c1,-28.1%
5,CCOC(=O)CC12CN3CN(C1)CC(CC(=O)OCC)(C3)C2=O,8.62%
6,Cc1cccc(-n2cnc3cc(C(=O)N4CCCCC4)ccc32)c1,-21.3%
7,O=[N+]([O-])c1ccc(C(O)CN2CCN(C/C=C/c3ccccc3)CC2)cc1 (stereo not drawn),-76.9%
8,COc1ccccc1N1CCN(Cc2cccc(OC)c2O)CC1,-64.9%
9,Cc1cc(C)cc(N2CC(C)Cn3c2nc2c3c(=O)[nH]c(=O)n2C)c1 (stereo not drawn),-2.03%
10,O=C(N/N=C/c1cc([N+](=O)[O-])ccc1O)c1cccc(N2CCCC2=O)c1,3.22%
11,O=C(NCC1OCCCN1S(=O)(=O)c1cc(F)ccc1F)C(=O)NC1CCCCC1 (stereo not drawn),-3.8%
12,Cc1nnc(NC(=O)c2ccc(-c3ccc([N+](=O)[O-])cc3)o2)s1,-11.7%
13,CS(=O)(=O)c1nc(S(=O)(=O)c2ccc(Cl)cc2)c(N2CCC(O)CC2)s1,-13.9%
14,COC(=O)CCc1nc2cc(Cl)ccc2n(Cc2ccccc2)c1=O,-23.1%
15,COc1ccc(-c2n[nH]c3c2CN(C(=O)c2ccccc2)CC3)cc1,-6.13%
16,O=C(NCC1CCCO1)c1cc(-c2ccncc2)nc2ccc(S(=O)(=O)N3CCOCC3)cc12 (stereo not drawn),-24.5%
17,O=C(c1ccc(CN2CCc3ccccc3C2)cc1)N1CCCCC1,-9.72%
18,Cc1ncoc1C(=O)N1CCCC(N2CCN(c3cccc(C(F)(F)F)c3)CC2)C1 (stereo not drawn),-35.7%
19,C/C(CC(=O)Nc1cc(Cl)ccc1Cl)=N\NC(=O)c1ccco1,-6.6%
20,O=C(NCCc1nc2ccccc2[nH]1)/C(=C/c1ccc2c(c1)OCO2)NC(=O)c1ccccc1,-71.1%
21,CC1CCC(NC(=O)CCCn2sc3ccccc3c2=O)CC1 (stereo not drawn),15.4%
